Screening results as filed in PubChem BioAssay.
A selection: hits, their analogues and other compounds. The true share with any hit is near 0.35%.
MBNL1 CUG block = qHTS Assay for Inhibitors of MBNL1-poly(CUG) RNA binding; Muscleblind-like protein 1 (Homo sapiens), Q9NR56; TR-FRET MBNL1-His/biotin-(CUG)12 binding, 665/545 ratio; 280,000 compounds, 0.036% hits; Potency, µM (series often up to 57.5 µM), usual class: inhibitors; AID 2675, 2010; active = well fitted inhibition curve with a large enough effect in the signal ratio, with a control signal flat, not every such curve was filed as active; inconclusive = small, poorly fitted or top-dose-only effect, or effect the other way, or a change in a side signal; inactive = no such curve, though single readings can be large or run the other way; the % refers to the signal ratio
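Compounds (final 92 nM to 58 uM) are added to His-tagged MBNL1 and biotin-(CUG)12, then terbium anti-His antibody and streptavidin-XL665 (5 nM final). After 60 min at room temperature, the 665/545 nm ratio is read.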
B2AR arrestin = qHTS assay of beta-arrestin-biased ligands of beta2-adrenergic receptor | Beta-2 adrenergic receptor (Homo sapiens), P07550 | beta-arrestin recruitment to beta2AR, cell-based reporter | Potency, µM (series often up to 46.1 µM), actives largely listed as activators | 330,000 compounds, 0.02% hits; note: nearly all actives have a fitted effect of over 65% in size
BCR signal inh = qHTS Assay to Find Inhibitors of Chronic Active B-Cell Receptor Signaling; 340,000 compounds, 0.05% hits; ABC-DLBCL IkBa-CBG/CBR reporter, luminescence ratio, 4 h; Potency, µM (top dose mostly 46.1 µM), hits mostly inhibitors; AID 493014, 2011; active = well fitted inhibition curve with a large enough effect in the signal ratio, with a control signal flat, not every such curve was filed as active; inconclusive = small, poorly fitted or top-dose-only effect, or effect the other way, or a change in a side signal; the % refers to the signal ratio
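TMD8 human ABC-DLBCL cells with doxycycline-inducible IκBα–green luciferase fusion and unfused red luciferase, in 0.5% FBS medium; compounds up to 46 uM, 4 h at 37C. Green/red luminescence ratio, filter-overlap corrected, fitted to concentration-response curves.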
Apoferritin bind = qHTS Assay for Identification of Novel General Anesthetics. Potency, µM (doses to about 77.5 µM), most hits filed as inhibitors. 350,000 compounds, 0.074% hits. apoferritin/1-aminoanthracene competitive binding, fluorescence. AID 485281, 2010; note: nearly all actives have a fitted effect of over 20% in size
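Probe: 1-aminoanthracene (50% saturated, PBS). Protein: horse-spleen apoferritin, 10 uM. Incubation: 10 min, room temperature. Detection: 380 nm excitation, 535 nm emission. Analysis: normalized response, four-parameter Hill.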
GLS inh = qHTS for Inhibitors of Glutaminase (GLS); Glutaminase kidney isoform, mitochondrial (Homo sapiens), O94925; Potency, µM (titrated, usually from 45.5 µM), most hits filed as inhibitors; GLS enzymatic activity, qHTS titration; 410,000 compounds, 0.21% hits
Target sequence (O94925 whole entry, looked up, canonical isoform): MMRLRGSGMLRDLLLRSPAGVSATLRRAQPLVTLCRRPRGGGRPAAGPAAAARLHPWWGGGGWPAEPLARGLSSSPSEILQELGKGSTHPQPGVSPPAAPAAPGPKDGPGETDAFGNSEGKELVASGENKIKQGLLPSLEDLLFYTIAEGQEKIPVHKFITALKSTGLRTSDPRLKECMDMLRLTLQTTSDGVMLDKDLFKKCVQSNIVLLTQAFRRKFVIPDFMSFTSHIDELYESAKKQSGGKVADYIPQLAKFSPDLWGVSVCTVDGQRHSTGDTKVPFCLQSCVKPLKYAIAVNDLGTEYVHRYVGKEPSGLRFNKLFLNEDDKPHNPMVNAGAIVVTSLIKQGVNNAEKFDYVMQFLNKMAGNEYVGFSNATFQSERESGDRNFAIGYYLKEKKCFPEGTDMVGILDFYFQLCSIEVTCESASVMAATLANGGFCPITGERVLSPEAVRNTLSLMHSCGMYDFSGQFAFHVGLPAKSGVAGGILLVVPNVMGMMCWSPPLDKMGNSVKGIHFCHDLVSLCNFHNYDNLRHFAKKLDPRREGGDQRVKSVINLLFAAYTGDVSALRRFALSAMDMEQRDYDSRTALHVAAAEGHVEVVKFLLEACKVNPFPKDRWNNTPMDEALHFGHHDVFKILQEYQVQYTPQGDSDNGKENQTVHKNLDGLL
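hKGA in 45 mM KH2PO4 (pH 8.2), 0.02% Tween-20 with compound, then 1mM L-Glutamine (stock as added) plus glutamate oxidase/HRP/Amplex red coupling mix. Fluorescence read initially and after 30 min at RT; signal change reflects glutamate formation.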
Each line names hits and unclear results; the compound was inactive in the other large screens; ! = not confirmed by another sample. Unless noted, calls come from the whole dose curve; as a rule, active = well fitted curve in the direction sought with a large enough effect; inconclusive = small, poorly fitted or top-dose-only effect, or another doubt; inactive = no such curve, though single readings can be large; an effect the other way counts as inactive or inconclusive.

Cc1cc(C)c(S(=O)(=O)NCC2CCC(C(=O)NCCc3ccccc3)CC2)c(C)c1 (stereo unspecified)	none (no result: MBNL1 CUG block, B2AR arrestin)
Cc1ccc(Cn2c(N/N=C/c3ccncc3)nc3c2c(=O)n(C)c(=O)n3C)cc1	MBNL1 CUG block inconclusive, BCR signal inh inconclusive, GLS inh inconclusive
C=CCOc1ccc(CNc2ccc3[nH]c(=O)[nH]c3c2)cc1OCC	GLS inh inconclusive
O=C(CC1SC(=O)N(c2ccccc2)C1=O)Nc1ccc(Cl)cc1 (stereo unspecified)	BCR signal inh inconclusive, GLS inh 11µM (no result: MBNL1 CUG block)
CC(=O)Nn1cc2c(c1-c1ccccc1)c(=O)n(C)c(=O)n2C	none
CC(=O)c1cccc(NC(=O)Cn2c(=O)c(CNc3ccc(C)cc3)cc3cc4c(cc32)OCCO4)c1	GLS inh 10µM (no result: MBNL1 CUG block, B2AR arrestin, BCR signal inh)
N[C@@H](Cc1cc(I)c(Oc2ccc(O)c(I)c2)c(I)c1)C(=O)O	BCR signal inh inconclusive, GLS inh 16µM!
COc1cc(/C=N/Nc2cc(C)nc(N)n2)ccc1O	GLS inh 10µM
Cn1c(=O)n(Cc2ccccc2)c(=O)c2c1nc1n2CCS1	GLS inh 11.2µM
Cc1c(C)c2ccc(OCC(=O)N[C@@H](Cc3ccccc3)C(=O)O)cc2oc1=O	GLS inh 16µM
CCOC(=O)c1nn(-c2ccccc2)c(=O)cc1OCC(=O)Nc1cc(C)ccc1OC	GLS inh 7.9µM (no result: MBNL1 CUG block, Apoferritin bind)
CC(C)(C)c1ccc(/C=N/NC(=S)NCc2ccccc2)cc1	none
CCC1CCc2sc(C(=O)OCC(=O)N(CCOC)c3c(N)n(Cc4ccccc4)c(=O)[nH]c3=O)cc2C1 (stereo unspecified)	none (no result: MBNL1 CUG block, Apoferritin bind)
CC(=O)NC(CCC(N)=O)C(=O)O (stereo unspecified)	none (no result: MBNL1 CUG block, B2AR arrestin, BCR signal inh, Apoferritin bind)
COc1ccc(N2CCN(C(=O)C3CCN(S(=O)(=O)c4cn(C)cn4)CC3)CC2)cc1	none (no result: MBNL1 CUG block, B2AR arrestin, BCR signal inh)
O=C(c1cc(-c2ccncc2)nc2ccccc12)N1CCN(c2ccccc2O)CC1	none
CC(CN(C)C)CN1c2ccccc2S(=O)(=O)c2ccccc21 (stereo unspecified)	none (no result: MBNL1 CUG block, B2AR arrestin, BCR signal inh, Apoferritin bind)
COc1ccccc1Cn1c(=S)[nH]c2ccccc2c1=O	GLS inh 20µM
O=c1c2ncn([C@@H]3O[C@@H]4COP(=O)(O)O[C@H]4[C@H]3O)c2nc2[nH]c(-c3ccccc3)cn12	none (no result: MBNL1 CUG block, B2AR arrestin, BCR signal inh, GLS inh)
CCn1c(SCC(=O)Nc2sc3c(c2C#N)CCCC3)nnc1-c1ccco1	Apoferritin bind inconclusive
O=C(CCc1ccccc1)Nc1cc(Cl)ccc1O	BCR signal inh inconclusive, Apoferritin bind 5.62µM
COC(=O)c1ccc(N2NC(=O)/C(=C/c3ccc(-c4ccc(Cl)c(C(=O)O)c4)o3)C2=O)cc1	GLS inh inconclusive
Cc1ccc(C2=C(O)C(=O)C(c3ccc(C)cc3)=C(O)C2=O)cc1	none (no result: MBNL1 CUG block, B2AR arrestin, BCR signal inh, Apoferritin bind)
CCC(Cc1c(I)cc(I)c(O)c1I)C(=O)O (stereo unspecified)	none (no result: MBNL1 CUG block, B2AR arrestin, BCR signal inh, Apoferritin bind)
O=C1C(O)=C(O)C(=O)C(O)=C1O	GLS inh 20µM (no result: MBNL1 CUG block, B2AR arrestin, BCR signal inh)
Cc1ccc(-c2cc(=O)c3ccccc3[nH]2)cc1	none
CCc1c(C)c(C#N)c2nc3ccccc3n2c1Cl	BCR signal inh 8.2µM (no result: GLS inh)
COc1ccc(Cl)cc1-c1n[nH]c(=S)n1C1CCCCC1	Apoferritin bind inconclusive, GLS inh 4µM
COc1ccc(/C=N/NC(=O)CCn2cnc(-c3ccccc3)c2-c2ccccc2)cc1	BCR signal inh 23µM
CCCCOc1ccc(CSC(=N)N)cc1Cl	BCR signal inh inconclusive, Apoferritin bind inconclusive, GLS inh 20µM
Cc1nc(NCCc2ccc(F)cc2)c2nnn(Cc3ccccc3)c2n1	BCR signal inh inconclusive
